Compounds without any hit were thinned out: in the full panel of roughly 83,000, 20% have a hit.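 Interpretation: 100, growth as untreated; towards 0, rising growth inhibition; 0, no net growth; 0 to -100, cell death. Compounds scoring below 10 were considered active.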 A number with no mark means an inactive call. Calls of active or inactive are those of the source.
Columns and labels:
Assay in all cases: NCI-60 one-dose screen, 48 h (100 = growth as untreated, 0 = no growth, -100 = all killed)
DU-145 prostate = conditions: 10 µM unless noted
K-562 leukemia = conditions: 10 µM unless noted
MALME-3M melanoma = conditions: 10 µM unless noted
MDA-MB-231 breast = conditions: 10 µM unless noted
RXF 393 renal = conditions: 10 µM unless noted
SF-268 CNS = conditions: 10 µM unless noted
SF-539 CNS = conditions: 10 µM unless noted
UACC-257 melanoma = conditions: 10 µM unless noted
M14 melanoma = conditions: 10 µM unless noted
HCT-15 colon = conditions: 10 µM unless noted
HT29 colon = conditions: 10 µM unless noted
SNB-75 CNS = conditions: 10 µM unless noted
SNB-19 CNS = conditions: 10 µM unless noted
U251 CNS = conditions: 10 µM unless noted
PC-3 prostate = conditions: 10 µM unless noted
SK-MEL-5 melanoma = conditions: 10 µM unless noted
UACC-62 melanoma = conditions: 10 µM unless noted
LOX IMVI melanoma = conditions: 10 µM
SK-MEL-28 melanoma = conditions: 10 µM unless noted
SF-295 CNS = conditions: 10 µM unless noted

SMILES	growth (DU-145 prostate)	growth (K-562 leukemia)	growth (MALME-3M melanoma)	growth (MDA-MB-231 breast)	growth (RXF 393 renal)	growth (SF-268 CNS)	growth (SF-539 CNS)	growth (UACC-257 melanoma)	growth (M14 melanoma) [%]	growth (HCT-15 colon)	growth (HT29 colon)	growth (SNB-75 CNS) [%]	growth (SNB-19 CNS) [%]	growth (U251 CNS)	growth (PC-3 prostate)	growth (SK-MEL-5 melanoma)	growth (UACC-62 melanoma)	growth (LOX IMVI melanoma)	growth (SK-MEL-28 melanoma)	growth (SF-295 CNS) [%]
CC(C)=CCC[C@@H](C)[C@H]1CC[C@@]2(C)C3=C(CC[C@]12C)[C@@]1(C)CC[C@H](O)C(C)(C)[C@@H]1CC3	126%	91.2%	110%	112%	95.9%	117%	101%	121%	108	97.9%	90.1%	92.7	105	99.2%	101%	104%	101%	103%	104%	
CCN(C(=O)Nc1ccccc1Cl)c1ccccc1	109%	93.9%	100%	109%	115%	109%	104%	102%	111	94.1%	101%	117	103	96.8%	94.6%	101%	104%	96.5%	113%	
O=Cc1ccc(F)cc1	109%	127%	85.1%	97.1%	86.9%	109%	101%	106%	106	93.4%	103%	90.3	103	101%	101%	99.8%	102%	101%	102%	
S=c1nc(-c2ccccn2)c(-c2ccccn2)n[nH]1	103%	105%	89.6%	118%	118%	102%	111%	107%	98.3	100%	103%	107	112	102%	97.7%	108%	116%	95.9%	114%	
Nc1c(Br)cc(O)c2c1C(=O)c1ccccc1C2=O	91.6%	66.3%	89.5%	77.5%	80.5%	60.3%		89.1%	100	47.7%	54%	110	95.2	92%	84.6%	96.7%	87.4%	34.4%	112%	114
Nc1ccc(F)c(Cl)c1F	111%	100%	107%	101%	97.1%	106%	103%	118%		111%	108%	89.3	110	116%	84.1%		103%	95.3%	109%	107
Oc1cccc(CNC2CCCCC2)c1	119%	101%	129%	102%	114%	103%	106%	119%		105%	100%	90.4	95	106%	99.8%	103%	96.5%	113%	110%	120
CSc1cnc2ccccc2n1	115%	106%	88.7%	95.7%	111%	105%		91.3%	97.3	104%	83.2%	107	99.5	94.1%	89.6%	105%	97.1%	96.4%	110%	97.9
O=C(NC(=S)N1CC=CCC1)c1ccccc1	129%	111%	100%	104%	128%	108%		105%	95.8	102%	100%	111	105	104%	98.5%	104%	107%	107%	115%	111
O=C(c1ccccc1O)N1CCCC1	115%	89.1%	104%	105%	106%	106%		80.2%	96.4	99.2%	93%	88	97.2	89.8%	84.4%	105%	100%	99.7%	98.5%	96.6
C=C1CC2(OC1=O)C(=O)N(C)c1ccc(I)cc12 (configuration not stated)	-95.2% (active)	-50% (active)	-77.1% (active)	-2.19% (active)	-73.4% (active)	-75% (active)	-88.2% (active)	-69.3% (active)		-53.7% (active)	-74.7% (active)	38.4	64	2.89% (active)	-76.6% (active)	-92% (active)	-61.2% (active)	-65.4% (active)	-93.6% (active)	55.4
CSc1nsc(N)n1	115%	113%	93.5%	95.9%	108%	104%		99.9%	97.6	95.5%	95.1%	87.4	96	94.9%	93.6%	101%	93.1%	98.2%	106%	101
CC(C)c1ccc(C(=O)OCCCl)cc1	117%	103%	89.9%	105%	41.8%	112%	104%	95.3%		94%	109%	94	91.1	101%	106%	100%	110%	97.1%	92%	83.8
Nc1ccc2ccccc2c1-c1c(N)ccc2ccccc12	25.8%	18.7%	42.4%	43%	6.23% (active)	54.1%		18%	19.5	30.7%	7.41% (active)	42.7	44.1	21.5%	31.2%	25.5%	24.9%	36.8%	56.4%	13.8
COC(c1ccc2c(c1)OCO2)C(C)Br (configuration not stated)	109%	87.3%	98.3%	94.8%	99.9%	107%	92.5%		97.1	103%	88.8%	76.6	101	96.9%	69.3%	104%	94.6%	92.3%	103%	101
CN1CCCN(C(c2ccccc2)c2ccc(Cl)cc2)CC1 (configuration not stated)	107%	90%	98.8%	95.8%	86.8%	82.3%	96.9%		91.1	85.9%	86.6%	59	117	97.2%	86.5%	94.8%	106%	89.4%	103%	92.2
O=C(O)C1CSC(c2ccccc2)N1 (configuration not stated)	105%	128%	98.8%	80.9%	106%	102%		106%	95.6	90.5%	91.7%	96.7	96.5	105%	92.6%	101%	93%	102%	99.6%	99.8
